The list is not random: actives were taken first. Their share in the collection is about 3.1%.
FAS TE block = FAS thioesterase (human) inhibition; actives 0.67% (n = 360,000); inhibition, % at 15 µM; recombinant FAS-TE, OMFH fluorogenic substrate, fluorescence endpoint; P49327; AID 602261;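 active means compounds whose normalised, plate-corrected inhibition of enzyme fluorescence in the single-dose primary screen is 50% or more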;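 further: 0% = DMSO with enzyme and 100% = substrate without enzyme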
Target sequence (P49327 whole entry, looked up): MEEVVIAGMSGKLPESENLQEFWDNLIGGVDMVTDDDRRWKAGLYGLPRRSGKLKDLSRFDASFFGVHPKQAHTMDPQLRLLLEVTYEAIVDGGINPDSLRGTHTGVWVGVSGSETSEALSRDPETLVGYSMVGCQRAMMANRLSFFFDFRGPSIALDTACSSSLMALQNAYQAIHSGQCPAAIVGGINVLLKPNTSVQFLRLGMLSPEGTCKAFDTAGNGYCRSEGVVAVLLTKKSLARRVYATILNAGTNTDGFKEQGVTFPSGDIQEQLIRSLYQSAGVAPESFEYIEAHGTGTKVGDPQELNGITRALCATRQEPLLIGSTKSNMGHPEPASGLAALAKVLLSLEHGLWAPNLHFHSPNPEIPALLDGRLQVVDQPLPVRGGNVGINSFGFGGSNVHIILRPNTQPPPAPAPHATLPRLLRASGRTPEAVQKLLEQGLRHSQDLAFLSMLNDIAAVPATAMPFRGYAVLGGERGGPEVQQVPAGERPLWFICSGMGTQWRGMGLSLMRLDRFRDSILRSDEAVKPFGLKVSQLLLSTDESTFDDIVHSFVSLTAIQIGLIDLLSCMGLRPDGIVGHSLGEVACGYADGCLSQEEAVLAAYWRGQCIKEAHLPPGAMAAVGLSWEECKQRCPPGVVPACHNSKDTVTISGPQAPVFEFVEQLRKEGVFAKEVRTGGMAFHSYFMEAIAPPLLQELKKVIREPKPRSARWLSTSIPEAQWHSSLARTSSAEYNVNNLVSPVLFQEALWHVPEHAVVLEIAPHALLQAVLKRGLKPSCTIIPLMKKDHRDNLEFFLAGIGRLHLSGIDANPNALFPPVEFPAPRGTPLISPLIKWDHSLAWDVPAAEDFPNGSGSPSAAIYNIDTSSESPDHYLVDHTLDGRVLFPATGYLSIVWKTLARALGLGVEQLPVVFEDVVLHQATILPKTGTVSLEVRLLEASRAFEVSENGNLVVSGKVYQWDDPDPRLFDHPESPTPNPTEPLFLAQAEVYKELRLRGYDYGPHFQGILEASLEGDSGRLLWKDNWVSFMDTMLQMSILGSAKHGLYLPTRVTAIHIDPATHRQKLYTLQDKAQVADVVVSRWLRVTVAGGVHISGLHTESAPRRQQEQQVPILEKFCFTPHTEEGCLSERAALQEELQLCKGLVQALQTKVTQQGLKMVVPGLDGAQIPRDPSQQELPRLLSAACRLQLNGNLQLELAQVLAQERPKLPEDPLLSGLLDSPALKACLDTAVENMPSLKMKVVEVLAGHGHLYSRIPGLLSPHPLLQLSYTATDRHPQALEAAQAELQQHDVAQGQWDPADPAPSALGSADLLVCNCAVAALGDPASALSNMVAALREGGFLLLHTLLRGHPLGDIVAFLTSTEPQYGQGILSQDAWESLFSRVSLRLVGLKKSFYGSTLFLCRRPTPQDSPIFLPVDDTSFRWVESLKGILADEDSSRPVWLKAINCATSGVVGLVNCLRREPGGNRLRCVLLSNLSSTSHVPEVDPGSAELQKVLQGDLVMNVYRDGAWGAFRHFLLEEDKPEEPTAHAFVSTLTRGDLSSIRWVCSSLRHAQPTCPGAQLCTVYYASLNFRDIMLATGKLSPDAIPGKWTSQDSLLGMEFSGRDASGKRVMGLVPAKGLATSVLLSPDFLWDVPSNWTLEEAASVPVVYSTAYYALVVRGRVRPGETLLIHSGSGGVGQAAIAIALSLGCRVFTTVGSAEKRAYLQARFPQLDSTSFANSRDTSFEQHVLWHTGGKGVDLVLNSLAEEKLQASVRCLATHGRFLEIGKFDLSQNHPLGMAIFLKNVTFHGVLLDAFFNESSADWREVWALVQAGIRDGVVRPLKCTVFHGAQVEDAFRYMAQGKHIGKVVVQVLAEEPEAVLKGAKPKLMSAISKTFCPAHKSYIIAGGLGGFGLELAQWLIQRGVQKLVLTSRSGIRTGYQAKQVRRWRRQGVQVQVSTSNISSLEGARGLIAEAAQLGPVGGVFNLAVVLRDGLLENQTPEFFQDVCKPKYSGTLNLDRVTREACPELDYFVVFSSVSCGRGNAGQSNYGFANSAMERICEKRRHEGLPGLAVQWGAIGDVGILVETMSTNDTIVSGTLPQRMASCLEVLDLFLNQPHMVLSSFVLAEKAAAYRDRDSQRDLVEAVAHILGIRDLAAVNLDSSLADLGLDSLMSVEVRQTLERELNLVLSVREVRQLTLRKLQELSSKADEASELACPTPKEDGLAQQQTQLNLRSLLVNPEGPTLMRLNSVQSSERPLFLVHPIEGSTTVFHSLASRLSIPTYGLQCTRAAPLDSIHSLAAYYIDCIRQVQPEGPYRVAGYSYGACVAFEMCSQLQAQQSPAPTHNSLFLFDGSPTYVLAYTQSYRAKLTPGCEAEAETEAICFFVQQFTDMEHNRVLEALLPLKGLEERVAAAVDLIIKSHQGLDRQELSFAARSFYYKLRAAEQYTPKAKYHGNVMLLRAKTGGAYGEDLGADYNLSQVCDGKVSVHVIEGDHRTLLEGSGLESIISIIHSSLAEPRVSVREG
Calb FLC = affects C. albicans growth with fluconazole; C. albicans CaCi-2 (fluconazole-resistant clinical isolate) + fluconazole, Alamar Blue growth, 48 h; growth inhibition, % (no concentration beside the values); actives 0.57% (n = 300,000);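 active means growth inhibition above about 58% in most replicates, limit read from the data, passing the limit was not always enough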;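 further: all wells also contain fluconazole at 8 µg/ml as a sub-toxic cotreatment; 0% = median of DMSO wells and 100% = median of geldanamycin control wells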
ATG4B inhibitor = inhibitors of human ATG4B cysteine protease | ATG4B cleavage of LC3-PLA2, NBD-HPC fluorescence, 1 h | Q9Y4P1 | inhibition, % at 8.33 µM | actives 0.51% (n = 340,000); in the data active means inhibition above about 40%
NadD block = inhibitors of Staphylococcus aureus NadD; purified NadD enzyme, colorimetric absorbance read-out; AID 602399; inhibition, % at 20 µM; actives 0.78% (n = 360,000); in the data active means inhibition above about 26%
SUMO Mot1 rescue = SUMOylation pathway inhibition by Mot1-301 growth rescue | S. cerevisiae Mot1-301 growth rescue, ATP luminescence, 38.5C; percent above DMSO median, 100 means doubled | growth rescue, % at 18.8 µM | actives 1% (n = 320,000);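 active means every valid replicate shows activation above 250% relative to neutral control wells; inactive means the rest, any valid replicate at or below 250%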;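 further: OY570 slx delta 5 strain wells were the positive control but not used for scaling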
Mot1 SUMO dose = yeast SUMO pathway inhibition in dose response | shares compounds with SUMO Mot1 rescue | growth activity, percent, % at 42 µM | S. cerevisiae Mot1-301 galactose growth, ATP luminescence, 24 h; -100 = growth of slx-deleted rescue strain | 2,300 tested, under 10 active;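 active means Signal drops as the depositor expects, and the fitted half-maximal dose is no more than ten times the top valid tested dose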;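 further: more negative values mean stronger growth rescue toward the control strain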
PLA2 counter = counter-screen for ATG4B inhibitors: human phospholipase A2. inhibition, % at 8.33 µM. purified PLA2, NBD-C6-HPC fluorescence, 45 min. shares compounds with ATG4B inhibitor. AID 588402. actives 66% (n = 1,600); in the data active means inhibition above about 50%
An asterisk follows results filed as active; i = inactive; ? = inconclusive; . = not tested or not shown; + = active, no number; [ ] = another dose, or the depositor's remark.

SMILES | FAS TE block | Calb FLC | ATG4B inhibitor | NadD block | SUMO Mot1 rescue | Mot1 SUMO dose | others
COc1ccccc1OC(C)C(=O)N(Cc1ccco1)C1CCS(=O)(=O)C1 (stereo not given) | -7 | -2 | 4 | -3 | 161 | .
COc1ccc(Cn2nnnc2CN2CCN(c3ccc(OC)cc3)CC2)cc1 | 2 | 6 | -11 | -3 | 885* | 1
Cc1ccn2cc(-c3cnoc3C)nc2c1 | -4 | -6 | -1 | -1 | 692* | 0
CCOC(=O)C(=O)NCc1ccc(/C=C2/N=C(C)C(C(=O)OCC)=C2O)o1 | -6 | 0 | -1 | -1 | . | .
CCNC(=O)COC(=O)/C=C/c1cccc(F)c1 | -7 | -9 | 3 | -5 | -5 | .
CN1CCN(S(=O)(=O)c2ccc3c(c2)oc(=O)n3C)CC1 | -23 | ? | 3 | 0 | 288 | .
O=C(O)CCc1ccc(-c2ccccc2)n1NC(=O)c1cccs1 | 0 | 2 | 4 | -2 | 670* | 1
CN1CCC(Oc2ccccc2Sc2ccccc2)CC1 | -6 | 8 | 4 | -5 | 74 | .
COc1ccc(COCC(O)CN2CCc3ccccc3C2)cc1OC (stereo not given) | -6 | -19 | -12 | -7 | -14 | .
Cc1c(NP(=O)(c2ccc(Br)cc2)c2ccc(Br)cc2)c(=O)n(-c2ccccc2)n1C | 16 | -11 | -7 | 8 | 381* | 0
CCCn1c(C)nc2c(c1=O)c1nc3ccccc3nc1n2CCC1=CCCCC1 | 6 | ? | -17 | 3 | -3 | .
COc1ccccc1N1CCN(CCS(=O)(=O)c2cc(Cl)ccc2Cl)CC1 | 8 | . | . | 2 | . | .
COC(=O)C1C2C=CC3(CN(CCc4ccccc4)C(=O)C13)O2 (stereo not given) | -4 | -2 | -5 | -6 | 429* | 0[21 µM]
O=c1[nH]c(C2CCCN(S(=O)(=O)c3ccccc3)C2)nc2c1nnn2Cc1ccccc1 (stereo not given) | 7 | -13 | -9 | 7 | 7 | .
CCOC(=O)c1c(C)[nH]c(C(=O)COC(=O)/C=C/c2cccc(OC)c2OC)c1C | -12 | -4 | 4 | -3 | -7 | .
Cc1ccc(-n2c(C)cc(/C=N/NC(=O)c3ccncc3)c2C)cc1C | -2 | 5 | -1 | 4 | 753* | 0
CSc1ccc(CCNC(=O)C2CCCN(S(=O)(=O)N3CCOCC3)C2)cc1 (stereo not given) | -3 | 6 | -3 | 0 | 564* | 0
CCOc1cc(C(N)=O)cc(Cl)c1OCc1ccccc1 | 1 | 112* | 49* | -8 | 442* | 0 | PLA2 counter=71*
C[C@H](NC(=O)OC(C)(C)C)C(=O)NCC1CCC(C(=O)N[C@@H](Cc2ccccc2)C(=O)O)CC1 (stereo not given in full) | -4 | 0 | 10 | -2 | 477* | 1
Cc1nc2cc(F)ccc2n1C1CCN(C(=O)c2c(F)cccc2F)CC1 | -2 | 3 | 0 | 6 | i | .
c1ccc(-c2nc(N3CCOCC3)c3ccccc3n2)nc1 | -6 | -4 | -14 | -2 | 481* | -1
Cc1cccc2cc(C#N)c(N3CCN(C)CC3)nc12 | -4 | -13 | -13 | -2 | -2 | .
O=C(CNC(=O)c1ccco1)OCC(=O)c1cccc2ccccc12 | -2 | 2 | -5 | 0 | 434* | 0
CCCCOc1ccc(CSC(=N)N)cc1Cl | -100 | -1 | 22 | -3 | 467* | -1
CCOc1ccc(NC(=O)COC(=O)C2C3CC4OC(=O)C2C4C3)cc1 (stereo not given) | -4 | 1 | 8 | -7 | 14 | .
SMILES | FAS TE block | Calb FLC | ATG4B inhibitor | NadD block | SUMO Mot1 rescue | Mot1 SUMO dose | others
Cn1cnnc1-c1cccc(NS(=O)(=O)c2ccc(N3CCCC3=O)cc2)c1 | -1 | -11 | -10 | 7 | + | 1
Cc1cc(F)ccc1-c1cc(C(=O)N2CCN(c3ccncc3)CC2)[nH]n1 | -8 | . | . | -2 | . | .
CCc1cc(=O)n2c([nH]c3ccccc32)c1C#N | -5 | -1 | 11 | 3 | 2 | .
CCCCCCN1C[C@H](O)[C@@H](n2cc(C3CC3)nn2)C[C@@H]1c1ccc(C)cc1 | 15 | . | . | -1 | . | .
CCCOc1ccccc1C1NC(=O)NC(C)=C1C(=O)OCCOCC (stereo not given) | -6 | -2 | 9 | -7 | 565* | 1
Cc1cc(S(=O)(=O)N2CCCC(N3CCOCC3)C2)c(C)cc1Cl (stereo not given) | 1 | 7 | -6 | 5 | 421* | 0
CCC(C)NC(=O)CSc1nnc(-c2cc(-c3ccc(C)cc3)nc3ccccc23)n1N (stereo not given) | 9 | 0 | -8 | 0 | 971* | 1
Cc1ccc(NC(=O)COC(=O)c2c(-c3ccccc3)noc2C)c(C)c1 | 5 | . | -3 | -7 | 26 | .
CCOC(=O)/C(=C\Nc1ccccc1C(F)(F)F)Sc1ncc(C(F)(F)F)cc1Cl | 19 | 7 | 9 | -4 | 10 | .
O=C(c1cc(-c2ccc(Cl)cc2)n(-c2ccc(Cl)cc2)n1)N1CCOCC1 | 24 | 2 | -4 | 1 | 399* | 0
CN(C)c1ccnc2sc3c(SCc4ccc(Cl)cc4)ncnc3c12 | 2 | 7 | -2 | 6 | 120 | .
CC(C)(C)C(=O)Cn1ncc(Br)c(Br)c1=O | 7 | 30 | 0 | 2 | . | .
O=C(NNC(=O)C12CC3CC(CC(C3)C1)C2)c1ccccn1 | -4 | 1 | -2 | -1 | 998* | 0
CC(C)CCn1c(=O)c2ccccc2c2ccccc2c1=O | 15 | 0 | 64* | -1 | + | 0 | PLA2 counter=71*
c1ccc(-c2nnc(-c3ccccn3)nn2)nc1 | -1 | 7 | -1 | -4 | -28 | .
CC(C)(C)c1ccc(-c2nc(C=O)c3ccccn23)cc1 | 28 | 22 | -6 | -6 | 412* | -1
c1coc(C2OCC3(CO2)COC(c2ccco2)OC3)c1 (stereo not given) | -3 | 7 | 1 | 11 | 523* | -1
Cc1ccc(Cn2c(=N)c(S(=O)(=O)c3ccc(Br)cc3)cc3c(=O)n4ccccc4nc32)cc1 | 8 | . | -6 | 23 | 5 | .
CCN(CC)c1ccc(S(=O)(=O)N2CCCCC2)cc1NC(=O)CSCc1c(C)noc1C | 22 | . | 5 | -1 | . | .
COc1cc(CN2CCN(c3ncccn3)CC2)cc(OC)c1 | -3 | 10 | 2 | 4 | 534* | 0
Cc1cccc(-n2ccnc2CN2CCN(C3CCCC3)C(CCO)C2)c1 (stereo not given) | -5 | 3 | -5 | -5 | -33 | .
Cc1ccccc1P(=O)(CO)c1ccccc1C | -4 | 1 | 8 | 3 | 414* | 1
O=C(CN1CCN(Cc2ccccc2)CC1)Nc1cccc(S(=O)(=O)N2CCCCCC2)c1 | 2 | -31 | 1 | -9 | -17 | .
COc1ccc2c(c1)[C@H]1[C@H](CO2)[C@H](c2ccccc2)[C@]2(C)C(=O)Nc3ccc(F)cc3C(=O)N12 | 40 | . | 3 | 5 | 904* | -1
COc1ccc(CN2CCN(C(=O)c3cc(-c4cccnc4)nc4ccc(Cl)cc34)CC2)c(OC)c1OC | 4 | -4 | -2 | -1 | 510* | 0
